Most compounds without a hit are left out; they make up all but 19% or so of the library.
TGFb inhibitor: inhibitors of TGF-b signaling. HepG2 CAGA-GFP TGF-b/SMAD3 reporter, GFP fluorescence, 18 h; TGF-beta stimulated, 500 pg/mL final. Potency, µM (highest dose often 46.1 µM), for inactives: at the highest dose activity, negative = inhibition, hits mostly inhibitors. 410,000 compounds, 1.2% hits. AID 588855; further: potency means the concentration at half of the fitted maximal effect; on the % scale 0 is the no-effect control and ±100 the full control effect; nearly all actives have a fitted effect of over 65% in size
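First, reporter cells (HEPG2 CAGA-GFP) rested 2 h at 37 degrees C. Next, compounds were pinned in and TGF-beta added to 500 pg/mL final. After 18 h, GFP was imaged per cell and summed per well.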
IL-1B inflam inh: blocks inflammasome-driven IL-1 beta release | activity change, % at 57.5 µM | THP-1 LPS/ATP IL-1B secretion, AlphaLISA, 16 h; hits give low values | 360,000 compounds, 4.7% hits; in the data active means activity change below about -50%; inconclusive means mostly about -30% to -49%; further: on the % scale 0 is the no-effect control and ±100 the full control effect
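Secreted IL-1B measured by AlphaLISA bead assay after 16 h compound exposure of THP-1 cells; compounds (final up to 57.5 uM) added 1 h before LPS (250 ng/mL) and ATP (1.25 mM) stimulation; lower signal means less secretion.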
TDP1 cell noCPT: qHTS for Inhibitors of human tyrosyl-DNA phosphodiesterase 1 (TDP1): qHTS in cells in absence of CPT. Potency, µM (titrated, usually from 46.2 µM), for inactives: at the highest dose activity change, negative = growth inhibition, usual class: inhibitors. 420,000 compounds, 15% hits. AID 686978, 2013. DT40 Tdp1-/- hTDP1 cells, no CPT, ATP luminescence, 48 h; further: potency means the concentration at half of the fitted maximal effect; on the % scale 0 is the no-effect control and ±100 the full control effect; nearly all actives have a fitted effect of over 55% in size
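Stably hTDP1-transfected Tdp1-null chicken DT40 cells were treated with library compounds minus camptothecin and grown for at least 48 hr at 37 °C, after which cellular ATP was quantified by luminescence.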
TDP1 inh: inhibitors of human tyrosyl-DNA phosphodiesterase TDP1 | recombinant TDP1, AlphaScreen DNA substrate cleavage | Potency, µM (top dose mostly 130 µM), for the others: at the top dose activity change, negative = inhibition, usual class: inhibitors | Q9NUW8 | 350,000 compounds, 0.28% hits; further: potency means the concentration at half of the fitted maximal effect; on the % scale 0 is the no-effect control and ±100 the full control effect; nearly all actives have a fitted effect of over 40% in size
Target sequence (Q9NUW8 whole entry, looked up): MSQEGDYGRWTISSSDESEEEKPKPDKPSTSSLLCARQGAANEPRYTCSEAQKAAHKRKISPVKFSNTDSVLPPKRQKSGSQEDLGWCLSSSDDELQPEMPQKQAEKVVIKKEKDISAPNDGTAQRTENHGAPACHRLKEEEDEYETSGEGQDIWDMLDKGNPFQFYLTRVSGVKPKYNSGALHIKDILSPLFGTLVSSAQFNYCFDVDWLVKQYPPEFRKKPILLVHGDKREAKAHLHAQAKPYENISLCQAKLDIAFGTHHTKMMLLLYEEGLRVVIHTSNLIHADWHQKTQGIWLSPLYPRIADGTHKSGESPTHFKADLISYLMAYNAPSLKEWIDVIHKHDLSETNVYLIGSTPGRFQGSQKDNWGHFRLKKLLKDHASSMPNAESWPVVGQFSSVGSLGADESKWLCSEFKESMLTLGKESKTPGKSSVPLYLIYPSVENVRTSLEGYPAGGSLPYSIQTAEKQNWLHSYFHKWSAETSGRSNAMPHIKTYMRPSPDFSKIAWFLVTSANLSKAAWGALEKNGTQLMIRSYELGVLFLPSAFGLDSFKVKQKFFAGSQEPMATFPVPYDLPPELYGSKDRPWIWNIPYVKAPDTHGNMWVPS
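Recombinant E. coli-expressed Tdp1 (1 nM) preincubated with compound 15 min at RT, then 5'-biotin/3'-phosphotyrosine-FITC DNA substrate (15 nM) added for 5 min. AlphaScreen beads (10 ug/ml) added, 10 min RT; tyrosine-FITC cleavage read as signal loss.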
DT40 TDP1 CPT: DT40-hTDP1 cell growth loss with CPT; chicken DT40 Tdp1-/-;hTDP1 cells + 20 nM CPT, ATP luminescence, 48 h; Potency, µM (titrated, usually from 46.2 µM), inactives show at the top dose activity change, negative = growth inhibition, actives largely listed as inhibitors; 420,000 compounds, 12% hits; AID 686979; further: potency means the concentration at half of the fitted maximal effect; on the % scale 0 is the no-effect control and ±100 the full control effect; nearly all actives have a fitted effect of over 55% in size
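Chicken DT40 Tdp1-/- cells complemented with human TDP1, 400 cells/well, exposed to compounds plus 20 nM camptothecin for at least 48 h at 37 C; viability read as ATP content by CellTiter-Glo luminescence.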
HepG2 tox: HepG2 cytotoxicity, counter-screen for TGF-b inhibitors. HepG2 CAGA-GFP viability, ATP luminescence, 18 h. Potency, µM (top dose mostly 46.1 µM), inactives show at the top dose activity change, negative = cytotoxicity, most hits filed as cytotoxic. 410,000 compounds, 0.76% hits; further: potency means the concentration at half of the fitted maximal effect
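CellTiter-Glo luminescence gave cytotoxicity after 18 hours at 37 degrees C. The cells were HepG2 CAGA-GFP in 1% FBS DMEM, stimulated with 500 pg/mL TGF-beta after compound addition. %Activity was normalised to no-cell wells (complete cell-killing) and DMSO (no toxicity), and curves were fitted and classified.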
* hit, by the source's call; i = inactive; ? = inconclusive; . = no result shown; [ ] = remark or other dose. Unless noted, the call rests on the fitted dose curve; in most records, active means well fitted curve in the direction sought with a large enough effect; inconclusive means small, poorly fitted or top-dose-only effect, or another doubt; inactive means no such curve, though single readings can be large; an effect the other way counts as inactive or inconclusive.

SMILES	TGFb inhibitor	IL-1B inflam inh	TDP1 cell noCPT	TDP1 inh	DT40 TDP1 CPT	HepG2 tox
COc1ccc(CN2CCC[C@]3(N[C@H](c4ccc(OC)cc4)[C@@H]4C(=O)N(Cc5ccccc5)C(=O)[C@@H]43)C2=O)cc1	2.7%	-7.0	16.4µM*	.	20.6µM*	-15.2%
S=C(c1cn(CCOc2ccccc2)c2ccccc12)N1CCCC1	?	-21.3	20µM*	2.6%	17.8µM*	-19.6%
COc1ccc(C2/C=C\CN(CC(C)C)C(Cc3ccccc3)C(=O)N2Cc2ccc(F)cc2)cc1 (centres undefined)	-21.6%	.	.	4.4%	.	-13.1%
N#CC1=C(N)Oc2c(ccc3cccnc23)C1c1ccccc1 (centres undefined)	?	74.4	4.11µM*	7.5%	5.17µM*	-34.8%
COc1ccc(C(=O)N=c2sc3ccccc3n2C)cc1OC	2.4%	1.3	14.6µM*	2.4%	?	-19.4%
CC(=O)c1nc2ccccc2n1S(=O)(=O)c1ccc(Cl)cc1	2.0%	11.3	14.2%	0.0%	-10.9%	-4.1%
O=C1C(Cc2ccccc2)Nc2ncnc(N3CCc4ccccc4C3)c2N1Cc1ccc(Cl)cc1 (centres undefined)	17.8µM*	-93.9*	?	-0.3%	?	-19.7%
O=C(NCCN1C(=O)S/C(=C\c2ccc(Cl)cc2)C1=O)C1=COCCO1	-3.3%	7.4	-20.1%	-2.6%	-24.0%	-13.2%
COc1ccc(C(=O)Nc2cccc(/C(C)=N\NC(=O)c3ccoc3C)c2)cc1OC	-6.2%	-50.4*	?	5.5%	?	-29.9%
CCOC(=O)CNC(=O)O[C@H]1C(=O)c2cc(OC)ccc2O[C@@H]1c1ccc(OC)c(Br)c1	.	.	.	10.0%	.	.
COc1ccccc1CCNC(=O)C(=O)NCCC1CCCCN1S(=O)(=O)c1ccccc1 (centres undefined)	-1.6%	-14.7	16.4µM*	.	?	0.2%
O=C(O)c1ccc(-c2c3nc(c(-c4ccc(C(=O)O)cc4)c4ccc([n-]4)c(-c4ccc(C(=O)O)cc4)c4nc(c(-c5ccc(C(=O)O)cc5)c5ccc2[n-]5)C=C4)C=C3)cc1.[Mn+3]	.	.	.	2.3%	.	.
COc1ccc([C@H]2C[C@@H](n3cc(COC(=O)c4ccccc4)nn3)[C@H](O)CN2C(=O)C2CCCCC2)cc1	?	-9.0	-10.8%	.	4.5%	-9.7%
Cc1ccccc1-c1nc(CS(=O)(=O)CC(=O)NCCc2ccccc2)c(C)o1	14.1µM*	-22.2	-25.7%	0.6%	?	-13.7%
Cc1ccc(C(=O)N(CC(=O)NC2CCCCC2)c2ccccc2C)s1	-19.6%	-22.3	23.1µM*	2.1%	?	-17.6%
Cc1cccc(N(CC(=O)NCCSCc2ccccc2)S(=O)(=O)c2ccccc2)c1C	-11.8%	.	?	.	23.1µM*	-42.6%
OC[C@H]1OC(O)(CN2CCOCC2)[C@H](O)[C@@H]1O (some centres undefined)	.	.	.	5.6%	.	.
CCOC(=O)CSc1ccc2ccccc2n1	-1.3%	2.7	-13.7%	-3.5%	-8.0%	0.1%
CCC/C=C/c1ccc(CN2C(C(C)C)C(=O)N(Cc3cn(CCC4OCCCO4)nn3)CCS2(=O)=O)cc1 (centres undefined)	?	?	?	.	?	-74.0%
CCOc1ccc2c(c1)/C(=N/N1C(=O)c3ccccc3C1=O)C(=O)N2	1.3%	14.2	-24.4%	2.5%	1.1%	8.8%
CC1(C)CC(=O)C(C=NCCN2CCN(C(=O)CCl)CC2)=C(O)C1	?	0.0	10.3µM*	.	?	-27.5%
CSc1ccc(CNc2ccc(Cl)cc2)cc1	-18.6%	-73.3*	-6.0%	-1.0%	-1.0%	-30.9%
Cc1ccc(C(=O)Nc2cccc(C(F)(F)F)c2)cc1NC(=O)c1ccno1	14.3%	?	11.6µM*	0.0%	?	-33.2%
CCc1ccc(C(C#N)=CC=Cc2ccccc2)cc1	-2.7%	?	20.6µM*	.	?	-16.5%
C[C@@H]1Cn2cnc(C(=O)NCC(=O)OC(C)(C)C)c2C(=O)N1	-1.3%	-6.2	-16.7%	.	3.5%	1.2%
SMILES	TGFb inhibitor	IL-1B inflam inh	TDP1 cell noCPT	TDP1 inh	DT40 TDP1 CPT	HepG2 tox
COc1cccc(CNS(=O)(=O)c2ccc(N3CCCC3=O)cc2)c1	-28.6%	-14.5	?	-0.1%	-16.4%	-28.5%
Cc1ccc(N2C(=O)C(Cl)=C(N3CCCCCC3)C2=O)c(C)c1	-13.0%	?	14.6µM*	.	?	-5.3%
C=C[C@H](CC(C)C)N(Cc1ccccc1)S(=O)(=O)N(Cc1ccccc1)[C@H](C=C)CC(C)C	0.3%	.	?	.	?	10.1%
O=C(CCCN1CCC(O)(c2ccc(Br)cc2)CC1)c1ccc(F)cc1	-34.6%	?	?	14.9%[21 µM]	?	-39.5%
Cc1nc(C(=O)N2CCCC(C(=O)c3cccc(OC(C)C)c3)C2)cs1 (centres undefined)	?	13.8	14.6µM*	3.1%	10.3µM*	-24.1%
CCCNc1ccc(-c2nc(-c3ccncc3)no2)cc1[N+](=O)[O-]	12.0%	.	-4.8%	2.9%	-16.8%	-21.6%
Cc1ccc(C)c(N2CCN(CCCNC(=O)Cn3c(-c4cccs4)cc4ccccc43)CC2)c1	12.6µM*	.	2.91µM*	6.2%	5.17µM*	-106.6%
O=C(O)CSc1ncnc2sc(-c3ccccc3)cc12	0.2%	-4.0	-4.4%	0.0%	-1.9%	-15.0%
O=[N+]([O-])c1ccc(-c2ccc(/C=N/Nc3nc(N4CCCC4)nc(N4CCCC4)n3)o2)cc1	33.7%	41.0	4.61µM*	-1.3%	14.6µM*	-3.0%
Cc1ccc(-c2ccc3c(c2)O[C@H](CN(C)Cc2cncnc2)[C@@H](C)CN([C@H](C)CO)S3(=O)=O)cc1	2.9%	-28.7	23.1µM*	.	?	-21.3%
CCC/C=C/c1ccc(CN2C(C)C(=O)N(Cc3cn(CCC4OCCO4)nn3)CCS2(=O)=O)cc1 (centres undefined)	5.9%	9.7	14.6µM*	.	?	-1.9%
O=C(NCC(F)(F)F)c1cc2c(c(-c3cccc(-c4ccccc4F)c3)n1)[C@H](CCO)N(C(=O)CC1CC1)C2	.	-23.5	20.6µM*	.	16.4µM*	.
N#Cc1cnc2nc(SCc3ccccc3)nn2c1	-1.0%	-69.5*	?	.	-0.9%	-16.1%
CCOc1cc(C2c3c(-c4ccccc4)n[nH]c3C(=O)N2c2ccc(C(=O)O)cc2)ccc1O (centres undefined)	3.6%	3.3	3.0%	6.9%	11.3%	-0.3%
CCN1CCc2c(sc(NC(=O)c3ccc(S(=O)(=O)N4CCOCC4)cc3)c2C(N)=O)C1	3.3%	?	?	-2.1%	?	-4.0%
